Laboratory results taken from PubChem BioAssay (Tox21).
Where “and” joins values, the source holds several entries; their conditions need not be identical. Equal entries are not always repeated. Results filed as inconclusive are left out. A call without a number means that no potency is given here. Some structures have more than one record in an assay (separate samples or runs), and their calls can disagree. Calls of active or inactive are those of the source. Unless noted, calls come from the whole dose curve; as a rule, active = well fitted curve in the direction sought with a large enough effect in the repeat runs; inconclusive = weak or mixed curves; inactive = no such curve, though single readings can be large; an effect the other way counts as inactive or inconclusive.

Key:
[1] = target: Aryl hydrocarbon receptor (Homo sapiens) (UniProt P35869); experiment: qHTS assay to identify small molecule that activate the aryl hydrocarbon receptor (AhR) signaling pathway (AID 743085); note: nearly all actives have a fitted effect of over 15% in size; note: potency is the fitted concentration of half-maximal effect;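 for activation: HG2L7.5c1 human HepG2 liver cells with stably integrated DRE-driven firefly reporter; series mostly up to about 70 µM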
Chain of Aryl hydrocarbon receptor (Homo sapiens) (P35869 whole entry, looked up): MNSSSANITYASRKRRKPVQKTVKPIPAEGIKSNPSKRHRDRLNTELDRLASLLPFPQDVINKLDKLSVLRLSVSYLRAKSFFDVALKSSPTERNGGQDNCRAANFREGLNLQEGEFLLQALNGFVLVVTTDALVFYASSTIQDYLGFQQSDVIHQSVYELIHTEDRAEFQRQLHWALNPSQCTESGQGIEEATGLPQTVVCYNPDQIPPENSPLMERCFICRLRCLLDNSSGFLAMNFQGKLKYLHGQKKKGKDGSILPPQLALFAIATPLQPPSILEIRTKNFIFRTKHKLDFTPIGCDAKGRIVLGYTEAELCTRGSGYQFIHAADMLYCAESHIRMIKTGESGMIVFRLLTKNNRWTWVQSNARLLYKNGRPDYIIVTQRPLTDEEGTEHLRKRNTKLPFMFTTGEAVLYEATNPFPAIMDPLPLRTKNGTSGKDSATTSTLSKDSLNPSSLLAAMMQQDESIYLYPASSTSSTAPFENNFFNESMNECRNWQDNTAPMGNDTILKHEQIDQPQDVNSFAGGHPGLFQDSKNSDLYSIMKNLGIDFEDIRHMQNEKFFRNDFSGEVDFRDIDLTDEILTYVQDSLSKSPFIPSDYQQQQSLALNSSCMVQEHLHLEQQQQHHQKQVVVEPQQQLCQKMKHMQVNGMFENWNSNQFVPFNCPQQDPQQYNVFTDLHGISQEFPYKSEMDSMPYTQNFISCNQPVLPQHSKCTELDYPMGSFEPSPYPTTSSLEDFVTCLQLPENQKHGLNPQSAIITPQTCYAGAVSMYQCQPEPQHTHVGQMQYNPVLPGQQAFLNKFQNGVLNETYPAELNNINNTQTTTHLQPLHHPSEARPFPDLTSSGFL
In short: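 HepG2 cells (HG2L7.5c1) stably carrying a firefly luciferase reporter driven by 20 dioxin responsive elements were exposed to compound for 24 h at 37C after a 5 h settling period; luminescence rise (ONE-Glo) indicated activation.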

[2] = target: Peroxisome proliferator-activated receptor gamma (Homo sapiens) (UniProt P37231); experiment: qHTS assay to identify small molecule agonists of the peroxisome proliferator-activated receptor gamma (PPARg) signaling pathway (AID 743094; active = well fitted activation curve with a large enough effect in the signal ratio in the repeat runs, not every such curve was filed as active; the % refers to the signal ratio)
Chain of Peroxisome proliferator-activated receptor gamma (Homo sapiens) (P37231 whole entry, looked up): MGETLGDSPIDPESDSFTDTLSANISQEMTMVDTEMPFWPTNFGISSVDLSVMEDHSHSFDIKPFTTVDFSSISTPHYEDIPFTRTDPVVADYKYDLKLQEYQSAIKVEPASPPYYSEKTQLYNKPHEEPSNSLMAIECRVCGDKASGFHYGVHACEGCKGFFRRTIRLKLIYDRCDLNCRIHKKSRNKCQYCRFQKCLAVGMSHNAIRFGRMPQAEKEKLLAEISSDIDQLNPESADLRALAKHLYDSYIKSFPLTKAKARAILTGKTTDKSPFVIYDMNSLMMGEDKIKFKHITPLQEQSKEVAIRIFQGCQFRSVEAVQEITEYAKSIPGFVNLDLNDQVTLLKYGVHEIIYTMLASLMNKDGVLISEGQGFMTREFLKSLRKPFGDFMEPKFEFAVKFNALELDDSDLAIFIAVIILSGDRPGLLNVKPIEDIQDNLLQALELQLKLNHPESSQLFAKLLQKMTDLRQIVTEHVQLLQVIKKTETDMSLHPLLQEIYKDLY
In short: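 Beta-lactamase FRET fluorescence was the read-out after a 1 h room-temperature substrate step, following 17 h compound treatment at 37C of HEK293H cells expressing a UAS-driven bla reporter responsive to PPARg.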

[3] = target: Peroxisome proliferator-activated receptor gamma (Homo sapiens) (UniProt P37231); experiment: qHTS assay to identify small molecule antagonists of the peroxisome proliferator-activated receptor gamma (PPARg) signaling pathway (AID 743191; calls by dose curve; note: series mostly up to about 63 µM; nearly all actives have a fitted effect of over 30% in size)
In short: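 Beta-lactamase reporter under UAS control in HEK293H PPARg-bla cells; compound treatment 17 h at 37C. Read-out: fluorescence intensity after 1 h room-temperature incubation with LiveBLAzer B/G FRET substrate.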

[4] = qHTS assay to identify small molecule antagonists of the peroxisome proliferator-activated receptor gamma (PPARg) signaling pathway - cell viability counter screen (AID 743194); settings: Potency: co-treated with 50 nM rosiglitazone; note: nearly all actives have a fitted effect of over 55% in size; note: potency is the fitted concentration of half-maximal effect
In short: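 Viability was measured as CellTiter-Glo luminescence in GeneBLAzer PPARg UAS-bla HEK293H cells. These cells had been exposed 17 h at 37 C to compounds together with rosiglitazone at 50 nM final, with the beta-lactamase readout taken in the same wells.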

[5] = qHTS assay for small molecule agonists of the antioxidant response element (ARE) signaling pathway (AID 743202; active = well fitted activation curve with a large enough effect in the signal ratio in the repeat runs, not every such curve was filed as active; the % refers to the signal ratio)
In short: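 An ARE-responsive beta-lactamase gene stably integrated in HepG2 cells serves as reporter. After 5 h plating and 16 h compound incubation at 37 C, fluorescence of the B/G FRET substrate was measured.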

[6] = qHTS assay for small molecule agonists of the antioxidant response element (ARE) signaling pathway - cell viability counter screen (AID 743203; calls by dose curve; note: nearly all actives have a fitted effect of over 55% in size; note: potency is the fitted concentration of half-maximal effect)
In short: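 HepG2 cells carrying ARE-driven beta-lactamase; 2,000 cells/well; 5 hrs plating; compound pinned from DMSO; 16 hrs 37C/5% CO2; CellTiter-Glo added; 30 min RT; luminescence.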

[7] = qHTS assay for small molecule activators of the heat shock response signaling pathway - cell viability counter screen (AID 743209); note: nearly all actives have a fitted effect of over 50% in size
In short: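 Luminescence from CellTiter-Glo, added after the beta-lactamase FRET read, gave the viability signal. Cells were HSE-bla HeLa treated with DMSO-dissolved compounds for 5 h at 37 C following overnight plating.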

[8] = qHTS assay for small molecule activators of the heat shock response signaling pathway (AID 743210; active = well fitted activation curve with a large enough effect in the signal ratio in the repeat runs, with a control signal flat, not every such curve was filed as active; the % refers to the signal ratio;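 note: HeLa cells with beta-lactamase reporter driven by heat shock elements; series mostly up to about 63 µM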)
In short: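 In HSE-bla HeLa cells, 5 h compound incubation (37 C) precedes addition of LiveBLAzer B/G substrate; after 2.5 h at room temperature, fluorescence intensity indicates reporter induction.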

[9] = qHTS assay to identify small molecule agonists of the peroxisome proliferator-activated receptor delta (PPARd) signaling pathway - cell viability counter screen (AID 743211); note: nearly all actives have a fitted effect of over 55% in size; note: potency is the fitted concentration of half-maximal effect
In short: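 PPARd-bla HEK293H cells (UAS-beta-lactamase reporter) were treated with compounds for 17 h at 37 C. Viability was then read in the same wells by CellTiter-Glo luminescence after 30 min at room temperature.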

[10] = qHTS assay to identify small molecule antagonists of the peroxisome proliferator-activated receptor delta (PPARd) signaling pathway - cell viability counter screen (AID 743213); note: nearly all actives have a fitted effect of over 50% in size; note: potency is the fitted concentration of half-maximal effect
In short: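 PPARd-bla HEK293H cells (3000/well) got compound plus 300 nM L165041 agonist for 17 h at 37 C. Viability in the same wells came from CellTiter-Glo luminescence after 30 min at room temperature.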

[11] = target: Bile acid receptor (Homo sapiens) (UniProt Q96RI1); experiment: qHTS assay to identify small molecule antagonists of the farnesoid-X-receptor (FXR) signaling pathway (AID 743217; active = well fitted inhibition curve with a large enough effect in the signal ratio in the repeat runs, not every such curve was filed as active; the % refers to the signal ratio)
Chain of Bile acid receptor (Homo sapiens) (Q96RI1 whole entry, looked up): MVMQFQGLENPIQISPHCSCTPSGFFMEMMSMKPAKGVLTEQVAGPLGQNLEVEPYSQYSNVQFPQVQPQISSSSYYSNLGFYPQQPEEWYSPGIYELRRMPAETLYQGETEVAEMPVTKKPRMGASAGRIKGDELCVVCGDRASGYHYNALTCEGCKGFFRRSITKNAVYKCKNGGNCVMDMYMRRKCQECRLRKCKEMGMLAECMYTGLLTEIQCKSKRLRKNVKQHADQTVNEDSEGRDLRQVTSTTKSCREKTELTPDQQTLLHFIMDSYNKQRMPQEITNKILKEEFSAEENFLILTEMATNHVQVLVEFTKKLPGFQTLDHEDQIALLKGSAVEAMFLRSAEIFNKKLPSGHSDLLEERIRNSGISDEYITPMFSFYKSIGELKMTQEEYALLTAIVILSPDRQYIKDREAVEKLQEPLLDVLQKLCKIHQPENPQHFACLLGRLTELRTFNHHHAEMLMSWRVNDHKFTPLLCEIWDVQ
In short: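 HEK 293T FXR-UAS-bla, 5000 cells/well; compound + CDCA 50 uM final; 16 h, 37 °C; B/G FRET substrate 2 h RT; fluorescence.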

[12] = qHTS assay to identify small molecule agonists of the farnesoid-X-receptor (FXR) signaling pathway - cell viability counter screen (AID 743218); note: nearly all actives have a fitted effect of over 45% in size; note: potency is the fitted concentration of half-maximal effect
In short: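 HEK 293T FXR-bla cells; 5 h pre-incubation, 16 h compound exposure at 37 C; LiveBLAzer substrate 2 h RT, then CellTiter-Glo 30 min RT, luminescence.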

[13] = target: Vitamin D3 receptor (Homo sapiens) (UniProt P11473); experiment: qHTS assay to identify small molecule antagonists of the vitamin D receptor (VDR) signaling pathway (AID 743223; active = well fitted inhibition curve with a large enough effect in the signal ratio in the repeat runs, not every such curve was filed as active; the % refers to the signal ratio)
Chain of Vitamin D3 receptor (Homo sapiens) (P11473 whole entry, looked up): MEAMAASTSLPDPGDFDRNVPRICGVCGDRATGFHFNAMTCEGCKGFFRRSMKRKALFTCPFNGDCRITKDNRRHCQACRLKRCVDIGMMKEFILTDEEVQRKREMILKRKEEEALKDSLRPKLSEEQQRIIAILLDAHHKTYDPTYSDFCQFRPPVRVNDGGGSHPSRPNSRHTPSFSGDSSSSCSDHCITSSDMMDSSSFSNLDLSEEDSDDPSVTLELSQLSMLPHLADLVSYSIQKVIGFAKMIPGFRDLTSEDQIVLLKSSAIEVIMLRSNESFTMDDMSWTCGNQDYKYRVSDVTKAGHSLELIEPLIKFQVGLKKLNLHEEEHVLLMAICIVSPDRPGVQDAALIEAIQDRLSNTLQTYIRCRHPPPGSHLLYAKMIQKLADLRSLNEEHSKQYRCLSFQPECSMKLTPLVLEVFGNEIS
In short: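 VDR-bla cells were plated, incubated 4 h at 37C, then given compound and 1alpha,25-dihydroxyvitamin D3 (3 nM final). After 16 h at 37C, LiveBLAzer B/G FRET substrate was added for 2 h at room temperature and fluorescence read.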

[14] = target: Peroxisome proliferator-activated receptor delta (Homo sapiens) (UniProt Q03181); experiment: qHTS assay to identify small molecule agonists of the peroxisome proliferator-activated receptor delta (PPARd) signaling pathway (AID 743212; calls by dose curve)
Chain of Peroxisome proliferator-activated receptor delta (Homo sapiens) (Q03181 whole entry, looked up): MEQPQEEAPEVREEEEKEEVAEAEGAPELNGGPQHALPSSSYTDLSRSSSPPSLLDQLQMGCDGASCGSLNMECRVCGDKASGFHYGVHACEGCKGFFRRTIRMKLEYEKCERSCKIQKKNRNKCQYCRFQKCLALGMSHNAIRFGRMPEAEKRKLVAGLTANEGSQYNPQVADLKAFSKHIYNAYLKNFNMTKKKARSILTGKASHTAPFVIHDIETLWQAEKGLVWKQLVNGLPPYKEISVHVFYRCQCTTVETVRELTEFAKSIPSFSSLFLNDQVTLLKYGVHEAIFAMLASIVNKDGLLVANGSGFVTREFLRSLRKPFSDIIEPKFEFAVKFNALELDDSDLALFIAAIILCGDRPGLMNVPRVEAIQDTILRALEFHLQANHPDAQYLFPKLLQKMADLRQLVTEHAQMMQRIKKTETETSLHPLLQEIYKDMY
In short: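 HEK293H UAS-bla reporter cells, human PPARd system; compounds delivered in DMSO after 5 h plating, then at 37 C. Beta-lactamase FRET read, 2 h RT substrate step.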

[15] = target: Bile acid receptor (Homo sapiens) (UniProt Q96RI1); experiment: qHTS assay to identify small molecule agonists of the farnesoid-X-receptor (FXR) signaling pathway (AID 743220; active = well fitted activation curve with a large enough effect in the signal ratio in the repeat runs, not every such curve was filed as active; the % refers to the signal ratio)
In short: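 Beta-lactamase reporter under UAS control in GeneBLAzer FXR HEK 293T cells (5000/well) measured with LiveBLAzer FRET substrate after 2 h at room temperature. Compound exposure lasted 16 h at 37C.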

[16] = qHTS assay to identify small molecule agonists of the vitamin D receptor (VDR) signaling pathway - cell viability counter screen (AID 743224); note: nearly all actives have a fitted effect of over 50% in size; note: potency is the fitted concentration of half-maximal effect
In short: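 Luminescence from CellTiter-Glo, read after 30 min at room temperature, reports viability of VDR-bla cells treated with compounds for 16 h at 37C in the wells used for the beta-lactamase FRET read.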

[17] = qHTS assay to identify small molecule that activate the aryl hydrocarbon receptor (AhR) signaling pathway - cell viability counter screen (AID 743086); note: nearly all actives have a fitted effect of over 45% in size; note: potency is the fitted concentration of half-maximal effect
In short: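 Cytotoxicity counter screen: CellTiter-Fluor signal (30 min, 37 C) in 4000 HepG2 cells/well carrying the DRE-luciferase reporter, following 24 h compound exposure at 37 C.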

[18] = qHTS assay to identify small molecule antagonists of the farnesoid-X-receptor (FXR) signaling pathway - cell viability counter screen (AID 743221; active = well fitted cell-killing curve with a large enough effect in the repeat runs, not every such curve was filed as active; note: nearly all actives have a fitted effect of over 50% in size)
In short: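 FXR-UAS-bla HEK 293T cells were treated with test compounds plus chenodeoxycholic acid (50 uM final) for 16 h at 37 C. Cell viability in the same wells was then read as CellTiter-Glo luminescence after 30 min at room temperature.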

[19] = target: Peroxisome proliferator-activated receptor delta (Homo sapiens) (UniProt Q03181); experiment: qHTS assay to identify small molecule antagonists of the peroxisome proliferator-activated receptor delta (PPARd) signaling pathway (AID 743215; active = well fitted inhibition curve with a large enough effect in the signal ratio in the repeat runs, not every such curve was filed as active; the % refers to the signal ratio;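 note: cells stimulated with agonist L165041 at 300 nM final during compound exposure; series mostly up to about 62 µM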)
In short: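 Read-out is beta-lactamase FRET fluorescence, measured 2 h after substrate addition at room temperature. Beforehand, UAS-bla HEK293H cells carrying the PPARd reporter were exposed to compounds with L165041 at 300 nM final for 17 h at 37 C.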

[20] = target: Vitamin D3 receptor (Homo sapiens) (UniProt P11473); experiment: qHTS assay to identify small molecule agonists of the vitamin D receptor (VDR) signaling pathway (AID 743222; calls by dose curve)
In short: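 VDR-bla cells, 2,000/well; 4 h preincubation 37C; cpd (DMSO) 16 h; LiveBLAzer B/G substrate 2 h RT; fluorescence intensity read.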

SMILES	Potency [1]	outcome [2]	Potency [3]	Potency [4]	Potency [5]	Potency [6]	Potency [7]	Potency [8]	Potency [9]	Potency [10]	outcome [11]	Potency [12]	outcome [13]	outcome [14]	outcome [15]	Potency [16]	Potency [17]	Potency [18]	Potency [19]	outcome [20]
C=CCN1CC[C@]23CCCC[C@H]2[C@H]1Cc1ccc(O)cc13	inactive	inactive	inactive	inactive	inactive	inactive	inactive	inactive	inactive	inactive	inactive	inactive	inactive	–	–	–	–	–	–	–
NNC(N)=O	inactive	inactive	inactive	inactive	–	inactive	inactive	inactive	inactive	inactive	inactive	inactive	–	inactive	inactive	inactive	–	–	–	–
NC1(c2ccccc2)CCCCC1	inactive	–	inactive	inactive	–	inactive	inactive	inactive	inactive	inactive	–	inactive	–	inactive	inactive	–	inactive	inactive	–	–
CCC1(c2ccccc2)C(=O)N(COC)C(=O)N(COC)C1=O	inactive	inactive	inactive	inactive	inactive	inactive	–	inactive	inactive	inactive	–	inactive	–	inactive	–	inactive	–	inactive	inactive	inactive
CCCCCCCCBr	inactive	inactive	–	inactive	–	inactive	inactive	inactive	inactive	inactive	inactive	inactive	inactive	–	inactive	inactive	inactive	inactive	–	inactive
O=C/C=C/c1ccco1	inactive	–	–	inactive	inactive	inactive	inactive	inactive	inactive	inactive	–	inactive	–	inactive	–	inactive	inactive	–	inactive	–
Oc1ccc2c3c1O[C@H]1[C@@H](O)C=C[C@H]4[C@@H](C2)NCC[C@@]341	inactive	–	–	inactive	–	inactive	inactive	–	–	inactive	inactive	inactive	inactive	–	–	inactive	inactive	inactive	–	inactive
CC(C)NCC(O)c1ccc([N+](=O)[O-])cc1 (stereo unspecified)	inactive	inactive	inactive	inactive	inactive	inactive	inactive	inactive	–	inactive	inactive	inactive	–	inactive	inactive	–	–	–	inactive	–
CCCC(C)C1(CC)C(=O)N=C(S)NC1=O (stereo unspecified)	inactive	–	–	inactive	–	inactive	inactive	inactive	inactive	inactive	–	inactive	inactive	–	–	inactive	inactive	inactive	–	inactive
C=CC=O	inactive	inactive	–	inactive	–	inactive	inactive	inactive	inactive	–	–	inactive	–	inactive	–	–	inactive	inactive	–	inactive
N[C@@H](Cc1ccc(Oc2cc(I)c(O)c(I)c2)c(I)c1)C(=O)O	inactive	–	–	inactive	inactive	inactive	inactive	–	inactive	inactive	inactive	inactive	–	inactive	inactive	inactive	inactive	inactive	inactive	–
CC(C)C(C)(N)C#N (stereo unspecified)	inactive	–	–	inactive	inactive	inactive	inactive	inactive	inactive	inactive	inactive	inactive	–	inactive	inactive	–	inactive	inactive	–	inactive
O=C1CCCCC1Cl (stereo unspecified)	inactive	–	inactive	inactive	–	inactive	inactive	–	inactive	inactive	inactive	inactive	inactive	inactive	–	inactive	inactive	inactive	inactive	inactive
C[C@H](N)C(=O)c1ccccc1	inactive	inactive	inactive	inactive	–	inactive	inactive	inactive	inactive	inactive	inactive	inactive	inactive	inactive	inactive	inactive	–	inactive	inactive	inactive
O=[N+]([O-])CCO	inactive	inactive	–	inactive	–	inactive	inactive	–	inactive	inactive	–	inactive	–	–	–	inactive	inactive	–	–	–
O=C(Cl)/C=C/C(=O)Cl	inactive	–	–	inactive	–	inactive	inactive	inactive	inactive	inactive	inactive	inactive	–	inactive	–	inactive	inactive	inactive	inactive	inactive
CCN(CCO)CCn1c(Cc2ccccc2)nc2c1c(=O)n(C)c(=O)n2C	inactive	inactive	inactive	inactive	inactive	inactive	inactive	inactive	inactive	inactive	inactive	–	–	–	inactive	–	–	inactive	–	–
O=C1C2CC=CCC2C(=O)N1SC(Cl)(Cl)Cl (stereo unspecified)	inactive	inactive	–	3.83 µM (active)	–	inactive and 23.9 µM (active)	inactive	–	inactive and 10.8 µM (active)	inactive and 12.1 µM (active)	–	inactive and 21.5 µM (active)	–	inactive	–	inactive and 6.81 µM (active)	inactive and 42.6 µM (active)	–	–	–
C[C@]12C=CC(=O)C=C1CC[C@@H]1[C@@H]2CC[C@@]2(C)[C@H]1CC[C@]2(C)O	inactive	inactive	–	inactive	–	inactive	inactive	inactive	inactive	–	–	inactive	inactive	–	–	inactive	inactive	inactive	–	–
CCOC(=O)Nc1cccc(OC(=O)Nc2ccccc2)c1	54.5 µM (active)	inactive	–	inactive	–	inactive	inactive	inactive	inactive	inactive	–	inactive	inactive	inactive	–	–	inactive	inactive	inactive	–
COC(=O)c1ccc(CBr)cc1	inactive	inactive	inactive	inactive	inactive	inactive	inactive	inactive	inactive	inactive	–	inactive	inactive	inactive	–	inactive	–	–	inactive	inactive
O=C(O)C(F)(F)C(F)(F)C(F)(F)C(F)(F)C(F)(F)C(F)(F)F	inactive	inactive	–	–	–	inactive	inactive	–	inactive	inactive	inactive	inactive	inactive	–	–	inactive	inactive	inactive	inactive	–
CN(C)C1CCCCC1	inactive	inactive	–	–	inactive	inactive	inactive	–	inactive	inactive	–	inactive	–	inactive	–	–	inactive	–	–	inactive
O=C(NC(O)C(Cl)(Cl)Cl)NC(O)C(Cl)(Cl)Cl (stereo unspecified)	inactive	–	–	inactive	inactive	inactive	inactive	inactive	inactive	inactive	–	inactive	–	–	–	inactive	inactive	–	–	inactive
